“And” between values parts separate entries of the source, which are not always exact repeats. Identical values can stand only once.
Columns and labels:
Assay in all cases: cell viability relative to vehicle control; higher = less cytotoxic
Conditions in all cases: 10 µM
[1] = system: K562
In short: (§1)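 CRISPR-edited mutant clones and isogenic wild-type clones from four leukaemia lines were screened against Selleck bioactive, kinase and epigenetic probe libraries, with identity-inconsistent compounds excluded. Each compound was acoustically dispensed at a single 10 µM dose into 384-well plates holding 2000 cells in 50 µL medium per well. After 48 h the supernatant was removed and CellTiter-Glo luminescence was read. Viability was expressed as percent of the on-plate vehicle control and analysed in Genedata Screener.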

[2] = system: MARIMO
In short: as §1

[3] = system: MOLM14
In short: as §1

[4] = system: OCI-AML2
In short: as §1

SMILES | cell viability ([1]; SRSF2 genotype: SRSF2 P95H/wt) | cell viability ([1]; SRSF2 genotype: SRSF2 wt/wt) [%] | cell viability ([2]; SRSF2 genotype: SRSF2 P95H/wt) [%] | cell viability ([2]; SRSF2 genotype: SRSF2 wt/wt) [%] | cell viability ([3]; SRSF2 genotype: SRSF2 P95H/wt) [%] | cell viability ([3]; SRSF2 genotype: SRSF2 wt/wt) [%] | cell viability ([4]; SRSF2 genotype: P95H/wt) [%] | cell viability ([4]; SRSF2 genotype: wt/wt) [%]
CN1CCC(=C2c3ccccc3CCc3cccnc32)CC1 [Azatadine dimaleate] | 100% and 108% | 94.1 | 92.2 | 102 | 91.9 | 100 | 88 | 99
O=C1C(=Cc2cccnc2)C(=O)c2ccccc21 | 110% and 102% | 116 | 94.2 | 102 | 89 | 99.4 | 102 | 102
Cc1nc(-c2cccnc2)sc1C(=O)Nc1ccccc1-c1cn2c(CN3CCOCC3)csc2n1 | 97.4% and 94.2% | 88.3 | 107 | 116 | 102 | 103 | 95.3 | 102
COC(=O)c1cc(OC)c(O)c(OC)c1 [Methyl syringate] | 101% and 87.8% | 91.2 | 94 | 102 | 89.2 | 92.3 | 96.8 | 101
COc1ccc(CCC(=O)N(c2nccc3ccccc23)[C@@H]2CCCNC2)cc1 | 91.8% and 90.5% | 85.2 | 79 | 93.4 | 80.5 | 85.3 | 91 | 91.2
CNc1nc(Nc2cnn(C3CCN(C4COC4)CC3F)c2Cl)ncc1C(F)(F)F (stereo not given) | 89.6% and 89% | 91.7 | 76.2 | 80.1 | 38.2 | 36.4 | 46.3 | 47.6
O=C(C=CC=Cc1ccccc1)CCc1ccccc1 [Alnustone] | 105% and 100% | 91.8 | 92 | 87.5 | 88.1 | 87.4 | 76.6 | 95.6
CC1(C)CC[C@]2(NC(=O)C(C)(F)F)CC[C@]3(C)[C@H](C(=O)C=C4[C@@]5(C)C=C(C#N)C(=O)C(C)(C)[C@@H]5CC[C@]43C)[C@@H]2C1 [Omaveloxolone (RTA-408)] | 9.19% and 4.65% | 5.62 | 1.12 | 0.48 | 0.3 | 0.25 | 0.23 | 0.32
N#C[C@@H]1C[C@@H]2C[C@@H]2N1C(=O)[C@@H](N)C12CC3CC(CC(O)(C3)C1)C2 | 107% and 99.7% | 107 | 97.6 | 88.9 | 96.7 | 99.5 | 96.6 | 108
CCOc1cc2ncc(C#N)c(Nc3ccc(F)c(Cl)c3)c2cc1NC(=O)/C=C/CN(C)C [Pelitinib (EKB-569)] | 9.19% and 1.6% | 0.91 | 5.88 | 1.37 | 0.45 | 0.62 | 0.33 | 0.46
